# PubChem BioAssay (Tox21)
# Values joined by “and” are separate entries in the source; they are usually repeats but may differ in a detail not shown here. Equal entries are not always repeated. Unmarked numbers belong to inactive results. Records with an inconclusive call do not appear. Where a call stands in place of a potency, no number is given. Active and inactive are the calls of the source. Unless noted, calls follow the shape of the dose curve; as a rule, active = well fitted curve in the direction sought with a large enough effect in the repeat runs; inconclusive = weak or mixed curves; inactive = no such curve, though single readings can be large; an effect the other way counts as inactive or inconclusive.
# What was measured:
# [1] = qHTS assay to identify small molecule antagonists of the estrogen related receptor (ERR) signaling pathway from Tox21 library - cell viability counter screen (AID 1224834); also: nearly all actives have a fitted effect of over 30% in size; also: potency is read from the fitted curve at half-maximal effect
# Method in brief: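 Viability readout (CellTiter-Fluor fluorescence, 30 min at 37 C) multiplexed with the ERR assay; cells treated 17.5 h at 37 C with compounds delivered in DMSO.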
# [2] = biological target: Luciferin 4-monooxygenase (Photinus pyralis) (UniProt P08659); experiment: qHTS assay to identify small molecule inhibitors of firefly luciferase (AID 1224835); also: nearly all actives have a fitted effect of over 25% in size; also: potency is read from the fitted curve at half-maximal effect
# Method in brief: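 Quantitative HTS format; KM concentrations of both substrates. Purified P. pyralis FLuc activity quantified from luminescence images.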
# [3] = qHTS assay to identify small molecule agonists of the constitutive androstane receptor (CAR) signaling pathway - cell viability counter screen (AID 1224836); also: nearly all actives have a fitted effect of over 45% in size; also: potency is read from the fitted curve at half-maximal effect
# Method in brief: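 Counter screen multiplexed with the CAR reporter readout: HepG2 cells co-transfected with hCAR and the CYP2B6-2.2kb construct receive a 15-concentration compound series and 0.75 uM PK11195 (final), then CellTiter-Fluor fluorescence is read after 23 h.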
# [4] = qHTS assay to identify small molecule antagonists of the constitutive androstane receptor (CAR) signaling pathway - cell viability counter screen (AID 1224837); also: nearly all actives have a fitted effect of over 45% in size; also: potency is read from the fitted curve at half-maximal effect
# Method in brief: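 Fluorescence from CellTiter-Fluor served as the viability signal. Human hepatoma HepG2 cells stably bearing hCAR and CYP2B6-2.2kb received compound plus CITCO (50 nM final) for 23 hr.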
# [5] = biological target: Nuclear receptor subfamily 1 group I member 3 (Homo sapiens) (UniProt Q14994); experiment: qHTS assay to identify small molecule antagonists of the constitutive androstane receptor (CAR) signaling pathway (AID 1224838);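 also: HepG2 cells stably expressing hCAR with CYP2B6 luciferase reporter stimulated by CITCO; nearly all actives have a fitted effect of over 40% in size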
# Method in brief: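 Quantitative HTS in double-stable HepG2-CYP2B6-hCAR cells. After 4 h plating, cells get compound (15 concentrations) and CITCO at 50 nM final, incubate 24 h at 37 C, then ONE-Glo luminescence is read.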
# [6] = biological target: Nuclear receptor subfamily 1 group I member 3 (Homo sapiens) (UniProt Q14994); experiment: qHTS assay to identify small molecule agonists of the constitutive androstane receptor (CAR) signaling pathway (AID 1224839); also: nearly all actives have a fitted effect of over 15% in size
# Method in brief: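 A 15-concentration quantitative screen uses HepG2 cells co-transfected stably with human CAR and CYP2B6-2.2kb reporter. Treatment lasts 24 h with 0.75 uM PK11195 final present; ONE-Glo luminescence is the signal.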
# [7] = qHTS assay to identify small molecule antagonists of the estrogen related receptor signaling pathway with the pleiotropic PPARgamma coactivator (PGC) from Tox21 10K library - cell viability counter screen (AID 1224840; active = well fitted cell-killing curve with a large enough effect in the repeat runs, not every such curve was filed as active; also: nearly all actives have a fitted effect of over 40% in size; also: potency is read from the fitted curve at half-maximal effect)
# Method in brief: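 Compounds in DMSO, alongside positive and negative controls, were pinned onto PGC/ERR cells (2,000 per well). Exposure lasted 17.5 hours at 37 C, followed by a 30-minute CellTiter-Fluor incubation and fluorescence reading.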
# [8] = biological target: Thyrotropin receptor (Homo sapiens) (UniProt P16473); experiment: qHTS assay to identify small molecule agonists of the thyroid stimulating hormone receptor (TSHR) signaling pathway (AID 1224843; calls by dose curve; also: nearly all actives have a fitted effect of over 45% in size)
# Method in brief: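 TSHR-expressing HEK293 cells (800 per well) were exposed to compounds for 30 min at room temperature. cAMP was then detected by HTRF competition with cAMP-d2 and anti-cAMP cryptate, read after 1 h at room temperature. Fifteen concentrations, triplicate.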
# [9] = qHTS assay to identify small molecule agonists of H2AX (AID 1224845; active = well fitted activation curve with a large enough effect in the signal ratio in the repeat runs, not every such curve was filed as active; the % refers to the signal ratio)
# Method in brief: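 Wild-type CHO-K1 cells plated overnight, then exposed 3 hr at 37C to compounds at 15 concentrations (0.76% DMSO). Lysed, then HTRF anti-pH2AX(S139)-cryptate/anti-H2AX-d2 detection after 24 hr at room temperature; emissions 665 and 620 nm.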
# [10] = qHTS assay to identify small molecule agonists of the hypoxia (HIF-1) signaling pathway (AID 1224846; active = well fitted activation curve with a large enough effect in the signal ratio in the repeat runs, not every such curve was filed as active; the % refers to the signal ratio)
# Method in brief: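 Measured by blue/green FRET after loading CCF4-AM: beta-lactamase expressed from a hypoxia response element in ME-180 cells. Test agents were delivered in DMSO and left 17 hrs; cells had been plated 5 hrs earlier in low-serum (0.5% dialyzed FBS) medium.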
# [11] = qHTS assay to identify small molecule agonists of H2AX - cell viability counter screen (AID 1224847; calls by dose curve; also: nearly all actives have a fitted effect of over 30% in size; also: potency is read from the fitted curve at half-maximal effect; as to activity change, negative = cytotoxicity: top concentration of the series differs between compounds)
# Method in brief: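 We seed wild-type CHO-K1 cells overnight, treat them for 3 hr at 37C with compounds in 15-concentration series, and quantify remaining viability by CellTiter-Glo luminescence.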
# [12] = qHTS RealTime-Glo MT Cell Viability Assay in HepG2 cells - 24 hour (AID 1224867); also: nearly all actives have a fitted effect of over 50% in size
# Method in brief: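 Cell number in HepG2 cultures estimated from NanoLuc luminescence generated by metabolic reduction of a prosubstrate by living cells. The homogeneous, nonlytic format allowed repeated reads at 0, 8, 16, 24, 32 and 40 h of compound exposure.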
# [13] = qHTS RealTime-Glo MT Cell Viability Assay in HEK293 cells - 32 hour (AID 1224868); also: nearly all actives have a fitted effect of over 50% in size; also: potency is read from the fitted curve at half-maximal effect; as to activity change, negative = cytotoxic: top concentration of the series differs between compounds
# Method in brief: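 Homogeneous bioluminescent viability format in HEK293 cells (600 cells/well). Following 5 h at 37 C/5% CO2, 23 nL compound was pintooled; the signal was measured repeatedly during 40 h incubation.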
# [14] = A CellTox Green Cytotoxicity Assay to monitor cytotoxicity in HEK293 cells - 0 hour (AID 1224869); also: nearly all actives have a fitted effect of over 50% in size
# Method in brief: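 Each value comes from one timepoint of a single continuous run in which HEK293 cells with CellTox Green were exposed to compound for up to 40 h at 37 C, dye fluorescence rising with cell death.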
# [15] = qHTS RealTime-Glo MT Cell Viability Assay in HepG2 cells - 40 hour (AID 1224870); also: nearly all actives have a fitted effect of over 50% in size
# Method in brief: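 HepG2 cells mixed with RealTime-Glo MT reagents (NanoLuc plus cell-permeant prosubstrate) were seeded at 600 cells/well, incubated 5 h at 37 C/5% CO2, then pinned with compounds in DMSO; nonlytic luminescence tracked viability during 40 h treatment.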
# [16] = qHTS assay to identify small molecule antagonists of the estrogen related receptor signaling pathway with the pleiotropic PPARgamma coactivator (PGC) from Tox21 10K library (AID 1224841; call rule not given here)
# Method in brief: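 Compound exposure ran 18 hours at 37 C in PGC/ERR cells (2,000/well) that had first rested 6 hours in a 37 C/5% CO2 incubator. Luciferase activity was then detected with One-Glo after a 30-minute room-temperature step.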
# [17] = qHTS assay to identify small molecule agonists of the hypoxia (HIF-1) signaling pathway - cell viability counter screen (AID 1224844; calls by dose curve; also: nearly all actives have a fitted effect of over 50% in size)
# Method in brief: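 Luminescent ATP content (CellTiter-Glo, 30 min, room temperature) served as the viability measure in HRE-bla ME-180 cells exposed to compounds for 17 hrs in low-serum medium (0.5% dialyzed FBS).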
# [18] = qHTS assay to identify small molecule antagonists of the estrogen related receptor (ERR) signaling pathway from Tox21 library (AID 1224848); also: nearly all actives have a fitted effect of over 50% in size
# Method in brief: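 Cells: ERR line, 2,000/well; 6 h preincubation 37 C/5% CO2. Cpd in DMSO via pin tool; 18 h, 37 C. ONE-Glo, 30 min RT, luminescence.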
# [19] = qHTS assay to identify small molecule agonists of the estrogen related receptor (ERR) signaling pathway from Tox21 library (AID 1224849; calls by dose curve; also: nearly all actives have a fitted effect of over 15% in size); conditions: ERR reporter cell line, ONE-Glo luciferase, 18 h
# Method in brief: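 We plated ERR reporter cells, waited 6 h, added compounds in DMSO by pin tool and incubated them 18 h at 37 C. ONE-Glo was then added and luminescence read after 30 min.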
# [20] = qHTS assay to identify small molecule agonists of the estrogen related receptor signaling pathway with the pleiotropic PPARgamma coactivator (PGC) from Tox21 10K library (AID 1224842); also: nearly all actives have a fitted effect of over 15% in size; also: potency is read from the fitted curve at half-maximal effect
# Method in brief: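 PGC/ERR reporter cells (NTP line) were seeded 2,000 per well, rested 6 h at 37 C/5% CO2, then pin-dosed with compounds in DMSO for 18 h at 37 C; luciferase read by One-Glo luminescence after 30 min at room temperature.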
# Nuclear receptor subfamily 1 group I member 3 (Homo sapiens), sequence (Q14994 whole entry, looked up): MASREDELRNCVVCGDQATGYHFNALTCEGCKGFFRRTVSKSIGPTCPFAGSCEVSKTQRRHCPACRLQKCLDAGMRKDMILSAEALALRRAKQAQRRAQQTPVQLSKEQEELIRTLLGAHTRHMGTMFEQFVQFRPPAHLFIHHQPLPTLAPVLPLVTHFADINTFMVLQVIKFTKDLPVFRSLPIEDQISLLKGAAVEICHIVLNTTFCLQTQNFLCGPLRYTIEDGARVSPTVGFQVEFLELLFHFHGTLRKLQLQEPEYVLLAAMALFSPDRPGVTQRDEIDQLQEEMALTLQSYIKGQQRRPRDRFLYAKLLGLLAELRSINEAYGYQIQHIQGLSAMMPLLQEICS
# Luciferin 4-monooxygenase (Photinus pyralis), sequence (P08659 whole entry, looked up): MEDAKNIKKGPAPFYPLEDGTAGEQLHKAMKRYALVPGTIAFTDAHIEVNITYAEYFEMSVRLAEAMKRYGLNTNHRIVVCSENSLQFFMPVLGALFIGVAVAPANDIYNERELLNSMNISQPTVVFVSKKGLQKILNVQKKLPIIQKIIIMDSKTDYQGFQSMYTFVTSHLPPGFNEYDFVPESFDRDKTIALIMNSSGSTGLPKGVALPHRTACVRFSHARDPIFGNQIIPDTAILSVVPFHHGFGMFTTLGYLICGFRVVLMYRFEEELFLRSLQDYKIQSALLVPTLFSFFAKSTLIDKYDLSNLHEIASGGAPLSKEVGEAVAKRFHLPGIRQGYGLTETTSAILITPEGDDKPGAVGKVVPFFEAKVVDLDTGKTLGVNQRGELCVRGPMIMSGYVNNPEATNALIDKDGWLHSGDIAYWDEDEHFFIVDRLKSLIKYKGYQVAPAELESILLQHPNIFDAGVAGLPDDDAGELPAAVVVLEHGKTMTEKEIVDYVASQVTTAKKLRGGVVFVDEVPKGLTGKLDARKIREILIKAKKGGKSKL
# Thyrotropin receptor (Homo sapiens), sequence (P16473 whole entry, looked up): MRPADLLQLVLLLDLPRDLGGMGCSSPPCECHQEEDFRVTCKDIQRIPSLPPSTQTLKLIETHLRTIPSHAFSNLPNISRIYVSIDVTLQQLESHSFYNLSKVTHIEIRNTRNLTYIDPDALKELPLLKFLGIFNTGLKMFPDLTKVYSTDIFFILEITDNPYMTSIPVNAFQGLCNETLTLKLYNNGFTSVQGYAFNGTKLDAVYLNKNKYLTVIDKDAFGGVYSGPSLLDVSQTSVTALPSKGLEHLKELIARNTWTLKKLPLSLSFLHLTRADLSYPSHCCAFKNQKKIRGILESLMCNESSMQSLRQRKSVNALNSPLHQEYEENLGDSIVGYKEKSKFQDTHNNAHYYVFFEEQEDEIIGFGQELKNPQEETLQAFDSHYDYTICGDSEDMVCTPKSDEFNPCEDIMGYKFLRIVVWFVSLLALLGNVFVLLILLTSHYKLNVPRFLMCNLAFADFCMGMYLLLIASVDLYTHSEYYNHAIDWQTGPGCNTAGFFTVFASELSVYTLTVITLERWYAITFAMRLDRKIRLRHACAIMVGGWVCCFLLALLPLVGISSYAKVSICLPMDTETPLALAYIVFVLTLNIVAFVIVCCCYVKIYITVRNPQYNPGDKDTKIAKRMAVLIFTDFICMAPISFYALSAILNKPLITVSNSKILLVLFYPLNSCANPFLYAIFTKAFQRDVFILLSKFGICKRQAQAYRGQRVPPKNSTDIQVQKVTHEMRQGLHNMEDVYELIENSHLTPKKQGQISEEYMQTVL
smiles,measurement,setting,value
C[C@H]1NCc2cc(-c3ccc4c(=O)c(C(=O)O)cn(C5CC5)c4c3OC(F)F)ccc21,"viability change, negative = cytotoxic",[1],-0.362% [at 19 µM]
same,"activity change, negative = inhibition",[2],-0.0227% [at 23.6 µM]
same,"viability change, negative = cytotoxic",[3],8.47% [at 19 µM]
same,"activity change, negative = cytotoxicity",[4],-0.799% [at 19 µM]
same,"activity, negative = inhibition",[5],10.2% [at 19 µM]
same,activation,[6],-2.33% [at 19 µM]
same,"viability change, negative = cytotoxic",[7],5.39% [at 19 µM]
same,activation,[8],2.59% [at 19 µM]
same,activation (H2AX phosphorylation),[9],4.25% [at 31.6 µM]
same,activation,[10],0.068% [at 15.8 µM]
same,"activity change, negative = cytotoxicity",[11],0.563% [at 31.6 µM]
same,"activity change, negative = cytotoxicity",[12],-15.8% [at 15.8 µM]
same,"activity change, negative = cytotoxic",[13],-6.15% [at 15.8 µM]
same,cytotoxicity,[14],0.0457% [at 15.8 µM]
same,"activity change, negative = cytotoxic",[15],-10.9% [at 15.8 µM]
CC(C)(c1cc(Br)c(OCC(Br)CBr)c(Br)c1)c1cc(Br)c(OCC(Br)CBr)c(Br)c1 (configuration not stated),Potency,[1],inactive
same,Potency,[2],inactive
same,Potency,[3],inactive
same,Potency,[4],inactive
same,Potency,[7],inactive
same,Potency,[16],inactive
same,Potency,[8],inactive
same,Potency,[17],inactive
same,Potency,[9],inactive
same,Potency,[10],inactive
same,Potency,[11],inactive
same,Potency,[18],inactive
same,"activity change, positive = activation",[19]; at 42.5 µM (top of the series),2.35%
same,Potency,[12],inactive
same,Potency,[13],inactive
same,Potency,[14],inactive
same,Potency,[15],inactive
COc1cc(S(=O)(=O)O)c(C)cc1N=Nc1c(O)ccc2cc(S(=O)(=O)O)ccc12,Potency,[1],27.3 µM (active)
same,Potency,[2],63.3 µM (active)
same,Potency,[3],30.6 µM (active)
same,Potency,[4],27.3 µM (active)
same,Potency,[6],inactive
same,Potency,[7],27.3 µM (active)
same,Potency,[8],inactive
same,Potency,[10],inactive
same,Potency,[11],45 µM (active)
same,"activity change, positive = activation",[19]; at 92.4 µM (top of the series),-21.5%
same,Potency,[13],inactive
same,Potency,[14],inactive
same,Potency,[15],inactive
Oc1ccccc1O,Potency,[1],43.8 µM (active)
same,Potency,[2],inactive
same,Potency,[3],inactive
same,Potency,[4],inactive
same,Potency,[5],inactive
same,Potency,[8],inactive
same,Potency,[11],inactive
same,Potency,[12],inactive
same,Potency,[13],39.4 µM (active) and 21.9 µM (active)
same,Potency,[14],inactive
same,Potency,[15],inactive
O=c1oc2cc(O)ccc2c2oc3cc(O)ccc3c12,Potency,[1],inactive
same,Potency,[2],19.2 µM (active)
same,Potency,[3],inactive
same,Potency,[4],inactive
same,Potency,[5],inactive
same,Potency,[7],inactive
same,Potency,[20],58.6 µM (active)
same,Potency,[17],inactive
same,Potency,[11],inactive
same,Potency,[18],inactive
same,Potency,[12],inactive
same,Potency,[14],inactive
CN1CCN2c3ccccc3Cc3ccccc3C2C1 (configuration not stated),Potency,[1],inactive
same,Potency,[2],inactive
same,Potency,[3],inactive
same,Potency,[5],inactive
same,Potency,[7],inactive
same,Potency,[16],inactive
same,Potency,[20],inactive
same,Potency,[8],inactive
same,Potency,[9],inactive
same,Potency,[11],inactive
same,Potency,[18],inactive
same,"activity change, positive = activation",[19]; at 42.5 µM (top of the series),-10.4%
same,Potency,[12],inactive
same,Potency,[13],inactive
same,Potency,[14],inactive
same,Potency,[15],inactive
CC(CCc1ccccc1)NCC(O)c1ccc(O)c(C(N)=O)c1 (configuration not stated),Potency,[1],27.3 µM (active)
same,Potency,[2],inactive
same,Potency,[3],30.6 µM (active)
same,Potency,[5],inactive
same,Potency,[6],inactive
same,Potency,[7],inactive
same,Potency,[17],inactive
same,Potency,[9],inactive
same,Potency,[11],inactive
same,Potency,[12],inactive
same,Potency,[13],inactive
same,Potency,[14],inactive
same,Potency,[15],inactive
